TRHR PAM: TRH receptor (human) allosteric enhancement; AID 493056; P34981; enhancement, % at 2 µM; hit rate 0.66% among 360,000; TRHR cells, fluo-8 calcium fluorescence, EC20 TRH enhancement; in the data active means enhancement above about 30%
Target sequence (P34981 whole entry, looked up): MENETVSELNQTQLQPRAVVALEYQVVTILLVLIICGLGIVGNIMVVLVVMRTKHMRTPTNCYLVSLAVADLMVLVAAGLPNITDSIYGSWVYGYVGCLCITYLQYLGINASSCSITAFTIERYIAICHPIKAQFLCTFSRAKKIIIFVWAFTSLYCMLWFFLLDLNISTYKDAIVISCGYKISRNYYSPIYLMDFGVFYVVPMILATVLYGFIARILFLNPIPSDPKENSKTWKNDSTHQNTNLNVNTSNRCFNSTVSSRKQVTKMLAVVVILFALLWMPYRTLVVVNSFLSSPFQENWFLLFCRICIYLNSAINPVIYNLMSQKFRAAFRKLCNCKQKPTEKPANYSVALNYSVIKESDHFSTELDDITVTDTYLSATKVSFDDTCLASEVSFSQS
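TRHR-expressing cells loaded with fluo-8 calcium dye were read kinetically (ex 480/em 530) during compound addition, then stimulated with an EC20 of TRH (10 nM final). Enhancement of the Gq-mediated intracellular calcium response was scored.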
GLP1R inv ag: GLP-1 receptor (human) inverse agonism; hit rate 1.6% among 410,000; Potency, µM (doses to about 38.3 µM), hits mostly inhibitors; P43220; HEK293 GLP-1R CRE-luciferase, luminescence, 24 h; GLP-1R form is constitutively active; further: nearly all actives have a fitted effect of over 55% in size
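Cells are plated, allowed 12 hours at 37 deg C, then treated with compounds for 24 hr before luciferase detection reagent is added and luminescence is read after 12 min at room temperature. The HEK293 line carries constitutively active GLP-1R with a cAMP-responsive reporter.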
HEK293 tox: cytotoxicity counter-screen for GLP-1 receptor inverse agonists; HEK293 cAMP-luciferase reporter cells, luminescence, 24 h; hit rate 0.13% among 410,000; Potency, µM (series often up to 38.3 µM), actives largely listed as inhibitors;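 further: loss of luciferase light is scored as toxicity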
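A 23 nL compound transfer followed 12 hours of cell culture at 37 deg C; exposure then lasted 24 hr. Luciferase assay detection reagent was dispensed and plates read for luminescence after a 12 min room-temperature wait.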
PTHR1 agonist: PTHR1 (human) receptor agonism. Q03431. HEK293 GP2 PTHR1 cells, GloSensor cAMP luminescence, 1 h. Potency, µM (top dose mostly 115 µM), actives largely listed as activators. hit rate 0.075% among 410,000. AID 743266; further: nearly all actives have a fitted effect of over 55% in size
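HEK-293-derived GP2 cells expressing PTHR1 and a GloSensor cAMP reporter, 3,000/well, plated overnight, given luciferin plus IBMX (each 0.5 mM as added) for 1 h at 37 °C, then compound for 1 h at 37 °C. Luminescence was read after 15 min at room temperature.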
GLP1R ag: agonists of human GLP-1 receptor; P43220; HEK293 GLP-1R CRE-luciferase, luminescence, 4-6 h; cells express a hypersensitive GLP-1R form; Potency, µM (titrated, usually from 45.6 µM), hits mostly activators; hit rate 0.007% among 380,000; AID 624172
TRHR agonist: activates the human TRH receptor. P34981. TRHR cells, calcium flux fluo-8, FDSS agonist mode. activation, % at 2 µM. hit rate 0.18% among 360,000; in the data active means activation above about 30%
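Steps: seed TRHR cells overnight; add fluo-8 no-wash Ca dye, RT 30 min–1.5 h; record 10 s baseline; pin-transfer compounds; monitor fluorescence 1 cycle/s for the agonist window. Calcium increases flag candidate agonists.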
Each line names hits and unclear results; the compound was inactive in the other large screens. Hits are enriched below; roughly 2.4% of the tested compounds scored in any of these assays. Unless noted, the call rests on the fitted dose curve; in most records, active means well fitted curve in the direction sought with a large enough effect; inconclusive means small, poorly fitted or top-dose-only effect, or another doubt; inactive means no such curve, though single readings can be large; an effect the other way counts as inactive or inconclusive.

CNC(=O)c1cc(S(=O)(=O)N2CC(C)OC(C)C2)ccc1N1CCOCC1 (stereo not given)	none
COc1ccc(C(=O)C2CCCN(Cc3cc(C)c(O)c(C)c3)C2)c(OC)c1 (stereo not given)	GLP1R inv ag 4.5µM
O=c1[nH]c2cc([N+](=O)[O-])ccc2c2ccc([N+](=O)[O-])cc12	none (no result: TRHR PAM, TRHR agonist)
COc1ccc(OCc2nc(-c3ccc(OC)c(OC)c3)no2)cc1	none
Oc1ccc(NCc2ccccc2OCc2ccccc2F)cc1	HEK293 tox inconclusive, GLP1R ag 11µM
CN(CCOc1cccc2ccccc12)Cc1ccccc1	none
CCOc1ccc(NS(=O)(=O)c2ccc(C(=O)NCCCN3CCCC3=O)cc2)cc1	none
CCOC(=O)c1nc(-c2ccccc2)oc1N(C)C	TRHR PAM 30.1
CC1(c2ccc([N+](=O)[O-])cc2)Nc2ccccc2S1 (stereo not given)	TRHR PAM 31.1
Cc1cccc(C(=O)N/N=C/c2ccncc2)c1	none
COc1ccc(C(O)(CCC(C)C)C(CN2CCOCC2)c2ccc(Cl)cc2)cc1 (stereo not given)	GLP1R inv ag inconclusive, HEK293 tox inconclusive
CCn1c(Oc2cccc(Br)c2)nc2c1c(=O)n(C)c(=O)n2C	none
CCCCN(C(=O)C1CC(=O)N(Cc2ccc(C)cc2)C1)c1c(N)n(CCCC)c(=O)[nH]c1=O (stereo not given)	none
COC(=O)CNC(c1ccccc1)c1cc(Cl)ccc1NC(=O)c1cccc(Cl)c1 (stereo not given)	GLP1R inv ag 10µM
COc1cccc2cc(C(=O)NCCc3c(C)[nH]c4ccc(F)cc34)c(=O)oc12	TRHR PAM 38.7
C=C(C)CN(CC)c1nc(N)c(C#N)c(CC#N)c1C#N	none
O=C(Nc1nc(-c2cccnc2)cs1)c1ccc(S(=O)(=O)N2CCOCC2)cc1	none
O=C(CSc1nnc(Cc2cccs2)n1Cc1ccco1)Nc1ccc(Br)cc1	GLP1R inv ag 3.55µM
CN(C)C(=N)c1n[nH]nc1SCc1ccc(Cl)c(Cl)c1	none
COc1ccc(Cl)cc1S(=O)(=O)N1CCN(Cc2cccc(F)c2)CC1	GLP1R inv ag inconclusive (no result: GLP1R ag)
Cc1onc(-c2ccccc2Cl)c1C(=O)NCc1nc(-c2ccc(C(F)(F)F)cc2)no1	GLP1R inv ag 10µM
O=C(C(c1ccccc1)c1ccccc1)N1CCCc2ccccc21	GLP1R inv ag 5µM
CCOC(=O)C1CCN(c2nc3ccccc3nc2C(C#N)C(=O)OCCOC)CC1 (stereo not given)	none
C[C@H](CO)N1C[C@H](C)[C@H](CN(C)Cc2ccccc2)Oc2c(NC(=O)Nc3ccc(F)cc3)cccc2C1=O	none (no result: TRHR PAM, TRHR agonist)
Cc1c(C(=O)OCC(=O)N2CCCC(C)C2)oc2ccccc12 (stereo not given)	GLP1R inv ag 10µM
CCN1C(=O)[C@H]2[C@@H](c3ccc(-c4ccc5c(c4)OCO5)cc3)N[C@@](Cc3ccccc3)(C(=O)OC)[C@H]2C1=O	none (no result: TRHR PAM, TRHR agonist)
CC(C)(C)OC(=O)N1CCC2(CC1)Oc1ccc(F)cc1C(=O)C21CC(c2ccccc2)=NO1 (stereo not given)	GLP1R inv ag 11.2µM (no result: TRHR PAM, TRHR agonist)
CC(=O)COc1coc(CN2CCN(c3ccc(F)cc3)CC2)cc1=O	TRHR PAM 31.4
COc1ccccc1Nc1cc(C)nc2nc(-c3ccccc3)nn12	none (no result: GLP1R ag)
COc1ccc(S(=O)(=O)N(CC(=O)Nc2cccc(C(F)(F)F)c2)c2ccc(C)cc2)cc1	GLP1R inv ag 10µM
CC(C)(C)C(=O)OCCNc1nc(-c2ccccc2)nc2ccccc12	GLP1R inv ag 13µM, HEK293 tox inconclusive
O=C(NCCC1=CCCCC1)C1COc2ccccc2O1 (stereo not given)	GLP1R inv ag 8.91µM

High-throughput results as filed in PubChem.
